SMILES strings stand for the structures. In all, about 310,000 compounds went through this assay and about 3,300 (1.1%) were called active.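 Rule for the calls: active = B-score under library mean minus 3 SD, initial fluorescence not abnormally high, positive integrated signal ratio; inactive = the rest.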 For the sample, actives were picked, then their nearest neighbours and some compounds at random.

In PubChem BioAssay AID2553 (Johns Hopkins Ion Channel Center, 2010) one finds B-score data, which are given here for 105 compounds.

The target in this test is Short transient receptor potential channel 6 (Mus musculus) (UniProt Q61143). As to the kind of experiment: mouse TRPC6 channel inhibitors, primary screen, cell-based, HEK293, membrane potential dye (AID 2553).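 For B-score: B-score derived from integrated fluorescence ratio over the kinetic read; more negative B-score means stronger inhibition of depolarization.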 Particulars: ACh-evoked depolarization, at 10 µM; hits give low values.
Short transient receptor potential channel 6 (Mus musculus), sequence (Q61143 whole entry, looked up): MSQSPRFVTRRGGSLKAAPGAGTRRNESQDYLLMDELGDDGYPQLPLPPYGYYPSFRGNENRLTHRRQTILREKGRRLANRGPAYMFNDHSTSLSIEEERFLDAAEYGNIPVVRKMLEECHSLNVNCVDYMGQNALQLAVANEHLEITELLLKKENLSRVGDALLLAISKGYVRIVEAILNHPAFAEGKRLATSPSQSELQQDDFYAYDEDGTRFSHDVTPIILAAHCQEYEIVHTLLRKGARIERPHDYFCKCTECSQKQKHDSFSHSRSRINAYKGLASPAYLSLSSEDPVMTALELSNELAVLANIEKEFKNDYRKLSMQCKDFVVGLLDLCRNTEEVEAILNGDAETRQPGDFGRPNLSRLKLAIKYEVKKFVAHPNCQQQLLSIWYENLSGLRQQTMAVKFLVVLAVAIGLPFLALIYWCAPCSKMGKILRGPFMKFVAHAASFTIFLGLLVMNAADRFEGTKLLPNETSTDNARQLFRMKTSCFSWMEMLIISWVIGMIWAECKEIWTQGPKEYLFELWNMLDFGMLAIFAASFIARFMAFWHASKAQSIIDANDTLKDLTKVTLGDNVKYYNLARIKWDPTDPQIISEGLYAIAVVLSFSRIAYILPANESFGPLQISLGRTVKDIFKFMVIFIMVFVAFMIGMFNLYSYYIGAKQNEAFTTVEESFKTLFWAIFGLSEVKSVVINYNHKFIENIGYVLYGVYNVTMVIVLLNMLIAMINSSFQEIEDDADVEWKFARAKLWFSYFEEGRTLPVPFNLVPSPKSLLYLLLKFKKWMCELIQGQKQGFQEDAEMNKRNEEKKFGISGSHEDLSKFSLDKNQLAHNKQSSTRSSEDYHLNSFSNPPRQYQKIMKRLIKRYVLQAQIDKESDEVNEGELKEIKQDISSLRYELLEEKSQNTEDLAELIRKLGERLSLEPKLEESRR
As to `CC(NC(=O)c1ccc(N2CCNCC2)c([N+](=O)[O-])c1)C12CC3CC(CC(C3)C1)C2` (stereo not given), the B-score entry was “inactive”. In the case of `Cc1ccc(NC(=S)Nc2ccc(F)cc2)cc1` it was “inactive”; in that of `COc1ccccc1C1SCCN1C(=O)c1ccc([N+](=O)[O-])cc1` (stereo not given), -9.98 (active). On to `O=C(O)c1ccc(NC(=O)c2ccc(COc3ccc(Cl)cc3)o2)cc1`, for which the B-score was -5.87 (active). For the compound `CCN(CC)C(=O)CSc1ncnc2c1cnn2-c1ccccc1`, the B-score entry was “inactive”.

For the compound `O=C(CN(C(=O)CCC(=O)Nc1nccs1)c1ccc(F)cc1)NCc1ccc2c(c1)OCO2`, the B-score result is “inactive”. With `Cc1cccc(-c2nc(Nc3ccc(O)cc3)c3ccccc3n2)c1` the entry was “inactive”.

Consider `Cc1cc(C)c2nc(-c3ccco3)cc(C(=O)O)c2c1`, for which the B-score entry was “inactive”. For `CCN1CCN(c2nc(Nc3cc(OC)ccc3OC)nc(Nc3cc(OC)ccc3OC)n2)CC1`, the B-score was -5.02 (active). On to `Cn1c(NC(=O)c2ccc3c(c2)OCO3)cc(=O)n(C)c1=O`, for which the B-score entry is “inactive”. In the case of `FC(F)(F)c1nc(-c2ccccc2)ncc1-c1nnnn1-c1ccccc1` it was “inactive”. In the case of `Cn1c(=O)n(C)c2cc(S(=O)(=O)Nc3ccc(F)cc3)ccc21` it was “inactive”; in that of `CCN(CC)CCn1c2ccc(Cl)cc2c2nc(C)sc21`, -7.92 (active). Turning to `COc1cccc2c1OCC(CN1CCN(C3CCCCC3)C(CCO)C1)=C2` (stereo not given), the B-score result was “inactive”. In the case of `CN(C)c1ccc(C2Nc3ccccc3C(=O)N2NS(=O)(=O)c2ccccc2)cc1` (stereo not given), the B-score result is “inactive”.

In the case of `CC(C)(C)NCC(O)COc1cccc2[nH]c(=O)[nH]c12` (stereo not given), the B-score result was “inactive”. In the case of `CC(C)N1CCC(N2CCN(Cc3cccnc3)CC2CCO)CC1` (stereo not given) it was “inactive”; in that of `CCCn1nc(NC(=O)C(C)C)c2cc3cc(OC)ccc3nc21`, “inactive”; in that of `OCCC1CN(Cc2ccc3nsnc3c2)CCN1C1CCCCC1` (stereo not given), -5.65 (active). In the case of `Cc1ccc2[nH]cc(CCNC(=O)C3CCCCC3)c2c1` it was “inactive”. With `COc1ccccc1N1CC(C(=O)Nc2nnc(SCC(=O)NC(C)C)s2)CC1=O` (stereo not given) the entry was “inactive”; with `COc1ccc(CC(=O)Nc2c(C(N)=O)oc3ccccc23)cc1`, “inactive”; with `S=C(Nc1ccc(Cl)cc1Cl)N1CCCC1`, “inactive”. As for `COc1cc(OC)cc(C(=O)NCCCn2ccnc2)c1`, the B-score result is “inactive”.

As to `Cc1cc(Br)ccc1NC(=O)CN(C)C(=O)CN1C(=O)NC2(CCCC2)C1=O`, the B-score entry is “inactive”. In the case of `CCOc1ccccc1-c1cc(C(=O)N/N=C(\C)c2cccnc2)c2ccccc2n1` it was “inactive”.

With `Cc1ccc(OCCOc2cccc(/C=N/NC(N)=O)c2)cc1`, the B-score result is “inactive”. Take `Cc1cccc(NC(=S)NCCN(C2CCCCC2)C2CCCC2)c1`: the B-score was -5.75 (active). Turning to `Cc1ccccc1CS(=O)(=O)CC1(O)CCN(C(=O)c2cccc(C(F)(F)F)c2)CC1`, the B-score result was “inactive”. With `CCOC(=O)C1=NN(c2ccc(Cl)cc2)/C(=C/C2=NCCc3cc(OC)c(OC)cc32)S1` the figure was -5.5 (active); with `COc1ccccc1NS(=O)(=O)N(C)C`, “inactive”. With `O=C(C[n+]1ccc2c(c1)nnn2-c1ccccc1)c1ccc(Cl)cc1` the figure was -5.81 (active); with `CCC1=NN(C(=O)Cc2ccc([N+](=O)[O-])cc2)C(O)(c2ccc(Br)cc2)C1` (stereo not given), “inactive”; with `Cc1cc(NC(=O)CN2CCCCC2C)nc2c1c(=O)oc1ccccc12` (stereo not given), “inactive”. With `Cc1nc(NCCN)c(C#N)c2c1COC(C)(C)C2` the entry was “inactive”; with `Cc1ccc(NC2CCCN(C(=O)CCc3cn[nH]c3)C2)cc1C` (stereo not given), “inactive”; with `Cc1ccc(S(=O)(=O)N2CCN(c3ccccc3)CC2)cc1C`, “inactive”. As for `COC(=O)c1ccccc1NC(=O)C1CC(=O)N(c2ccc(OC)cc2)C1` (stereo not given), the B-score entry is “inactive”. With `O=C(O)c1ccc(S(=O)(=O)N2CCOCC2)o1` the entry was “inactive”. For the compound `COC(=O)[C@@H]1C[C@H]2CC[C@H](O)C[C@H]2N1Cc1ccc(N2CCN(C)CC2)cc1`, the B-score entry was “inactive”. As for `c1ccc(-c2cnc(CN3CCN(c4ccccc4)CC3)o2)cc1`, the B-score result is “inactive”. Turning to `CCOc1ccc2nc(N(CCCN(C)C)C(=O)c3ccc(C(=O)c4ccccc4)cc3)sc2c1`, the B-score result was “inactive”. Take `Cc1cc(OCC(=O)N(C)c2c(N)n(Cc3ccccc3)c(=O)[nH]c2=O)c(C(C)C)cc1Cl`: the B-score entry is “inactive”. With `CCC(C)(C)NC(=O)CN(C(=O)CCC(=O)Nc1cc(C)ccn1)c1ccc2c(c1)OCCO2`, the B-score result was “inactive”. For `Cc1ccc(NC2CCCN(C(=O)CCC3(C)CC3)C2)cc1C` (stereo not given), the B-score is -5.8 (active). With `CN(C)C(CNC(=O)c1cccc(S(=O)(=O)Nc2ccc(Br)cc2)c1)c1ccco1` (stereo not given) the entry was “inactive”; with `CC12C(=O)N(c3ccccc3)C(=O)C1C(c1ccccc1)N1CCCN12` (stereo not given), “inactive”.

As for `CC1CCCN(CC(=O)Nc2cc(Cl)ccc2Oc2ccccc2)C1` (stereo not given), the B-score result is “inactive”.

`CC(C)(C)CN1CCNC(=O)C1CC(=O)NC1Cc2ccccc2C1` (stereo not given): the B-score entry was “inactive”. As to `CC(=O)NS(=O)(=O)c1ccc2c(c1)Cc1cc(S(=O)(=O)NC(C)=O)ccc1-2`, the B-score entry is “inactive”.

On to `CCCCOC(=O)CCCc1ccc([N+](=O)[O-])cc1[N+](=O)[O-]`, for which the B-score result is “inactive”.

In the case of `COc1ccc(C(=O)C2CCCN(Cc3ccc4nonc4c3)C2)c(C)c1` (stereo not given), the B-score entry was “inactive”.

Consider `COC(=O)c1ccccc1NC(=O)C1CCN(S(=O)(=O)c2cc(OC)ccc2OC)CC1`, for which the B-score was -5.1 (active). In the case of `O=C(c1cnc(Cl)c(Cl)c1)N1CCN(S(=O)(=O)c2ccc(F)cc2)CC1` it was “inactive”. For the compound `CC(Nc1nc(N2CCOCC2)nc2ccccc12)c1ccccc1` (stereo not given), the B-score result is “inactive”. In the case of `CC(NC(=O)CCC(=O)N1CCN(S(=O)(=O)c2ccc(Cl)cc2)CC1)c1ccccc1` (stereo not given) it was “inactive”; in that of `CCN(CC)S(=O)(=O)c1ccc(N2CC(C(=O)NCc3cccnc3)CC2=O)cc1` (stereo not given), -6.5 (active); in that of `Clc1ccc(C2=CSC3=Nc4cccc5cccc(c45)N23)cc1`, “inactive”. With `CCOC(=O)c1c(/N=C/c2cc(C)ccc2O)sc2c1CCC2` the entry was “inactive”; with `Clc1cc(NC2CCCCC2)ncn1`, “inactive”; with `Cc1cc(C)c2nc3nc(C)cc(C)c3c(N)c2c1`, -5.04 (active). As to `CCc1ccc(-c2cc(C(=O)NN3CCN(C)CC3)c3ccccc3n2)cc1`, the B-score is -5.25 (active). As to `O=C(CNc1cccc(S(=O)(=O)N2CCCCC2)c1)Nc1ccccc1F`, the B-score entry was “inactive”. As for `O=C(CN1CCOC1=O)N1CCCC(Nc2ccc(F)c(F)c2)C1` (stereo not given), the B-score result is “inactive”.

Regarding `COCCCN1C(=O)C(=O)/C(=C(/O)c2ccc(S(=O)(=O)N3CCOCC3)cc2)C1c1ccc(F)cc1` (stereo not given), the B-score entry was “inactive”. In the case of `CCNC(=S)NNC(=O)C1CCN(Cc2ccccc2)CC1` it was “inactive”; in that of `CCCc1cc(=O)oc2c(C)c(O)c(CN3CCCCC3)cc12`, -5.62 (active); in that of `CCC(C)(C)N=C(NC#N)Nc1cccnc1`, “inactive”. Consider `Cc1ccc(-c2nc(COC(=O)c3c(C)noc3C)cs2)cc1`, for which the B-score entry was “inactive”.

Consider `CCc1ccc(N2CC(C(=O)Nc3ccc(S(=O)(=O)Nc4nccs4)cc3)CC2=O)cc1` (stereo not given), for which the B-score entry is “inactive”.

`COC(=O)c1c(NC(=O)c2ccc(S(=O)(=O)N3CCOCC3)cc2)sc2c1CCN(C(C)C)C2`: the B-score was -5.88 (active). With `CC(C)c1ccc(S(=O)(=O)N2CCN(C(=O)c3ccc(N4CCCC4)c([N+](=O)[O-])c3)CC2)cc1` the entry was “inactive”; with `O=C(NCCc1ccccc1Cl)C1CCC(=O)N(CCCc2ccccc2)C1` (stereo not given), “inactive”; with `COCCOC(=O)c1sc(=S)n(CCOC)c1N`, “inactive”. With `CCCC(C)C(=O)NCc1ccncc1` (stereo not given) the entry was “inactive”. Take `CCn1c(SCC(=O)Nc2ccc(Br)cc2)nc2sc3c(c2c1=O)CCN(C)C3`: the B-score result is “inactive”. In the case of `Cc1cccc(NC(=S)Nc2ccc(Cl)c(Cl)c2)c1` it was “inactive”; in that of `COc1nc(N=C(N)N)nc2c(C)cccc12`, “inactive”; in that of `COc1ccc2c(C)cc3nnnn3c2c1`, “inactive”. In the case of `COc1ccc(C(=O)NC2CCN(C(=O)Nc3ccc(F)cc3)CC2)cc1` it was “inactive”. With `O=[N+]([O-])c1ccccc1/C=C/CN1CCCC(CO)C1` (stereo not given), the B-score result was “inactive”. In the case of `Cc1ccccc1Cn1c(=O)[nH]c2ccccc21` it was “inactive”. With `N=c1c2c3c(sc2ncn1CCCN1CCOCC1)CCCCC3` the figure was -5.61 (active); with `Cc1ccccc1CSc1nnc(CCCCCNC(=O)OC(C)(C)C)o1`, “inactive”; with `COc1ccc(CNC(=O)CN2CCC(n3nnc4cc(F)ccc43)CC2)cc1`, “inactive”. With `O=C(CNCc1ccco1)Nc1cc(S(=O)(=O)N2CCOCC2)ccc1N1CCCC1` the entry was “inactive”; with `COc1cc(/C=C/C(=O)N2c3ccccc3Sc3ccc(C(F)(F)F)cc32)cc(OC)c1OC`, “inactive”. For `O=S(=O)(Cc1ccccc1)c1nc2ccccc2n1Cc1ccccn1`, the B-score result was “inactive”. With `O=C(NCCc1c[nH]c2ccccc12)c1cccc(Br)c1` the entry was “inactive”; with `Cc1cc2c(=O)n(CC(=O)NCC(=O)Nc3ccc(C(C)C)cc3)cnc2s1`, “inactive”; with `Cc1c(C(=O)c2cccc([N+](=O)[O-])c2)c2ccccn2c1CCC#N`, “inactive”. Turning to `N=c1n(CCc2ccccc2)c2ccccc2n1Cc1ccccc1F`, the B-score was -5.3 (active). As for `O=C(NCCc1ccccc1)c1ccc2c(c1)N(Cc1ccccc1)CCS2`, the B-score result was “inactive”.

For the compound `Clc1ccc(-n2nnnc2-c2cnc(-c3ccccn3)nc2-c2cccs2)cc1`, the B-score was -6.02 (active). With `CCN(CC)CCNc1nc(-c2ccc(OC(F)F)cc2)c(C)s1` the figure was -6.16 (active). In the case of `COc1ccccc1OCC(O)CN1CCOCC1` (stereo not given), the B-score result is “inactive”. For `CCCCN=C(N)/C(C(=O)OCC)=C(\O)c1ccc(OC)cc1`, the B-score entry is “inactive”. For `CC(=O)N1CCC(N(C(=O)Nc2ccc(Cl)cc2)C(C)C)CC1`, the B-score entry is “inactive”. As to `O=C(c1cccc(-n2cccc2)c1)N1CCN(S(=O)(=O)c2ccc(F)cc2)CC1`, the B-score is -5.32 (active). In the case of `Cc1c(C(=O)N(C)CCc2cnn(C)c2)oc2c(F)cccc12`, the B-score result was “inactive”. For `CCOC(=O)C1CCN(Cc2c(C(=O)N3CCOCC3)nc3c(C)cccn23)CC1`, the B-score result is “inactive”. With `O=C(Nc1ccc(OCC(=O)N2CCOCC2)cc1)c1cc(F)c(F)cc1Cl`, the B-score entry is “inactive”. For the compound `CCC(C)NCCOCCOc1ccc(Br)cc1C` (stereo not given), the B-score was -5.27 (active). With `O=C(NCc1ccncc1)NC12CC3CC(CC(C3)C1)C2` the entry was “inactive”; with `CC(=O)NS(=O)(=O)c1ccc(N/C(N)=N/c2nc(C)cc(C)n2)cc1`, “inactive”.
